# Measured values published in PubChem BioAssay AID720553 (National Center for Advancing Translational Sciences (NCATS), 2013).
# Out of some 340,000 compounds screened, about 3,300 (0.97%) were called active. This is one part of a sample in which actives are shown more often than they occur.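 How the source made its calls: active means maximum activity change below -70%; inconclusive means maximum activity change from -70% to -50%; inactive means maximum activity change above -50%.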
# System: Potassium voltage-gated channel subfamily H member 2, brain isoform KCNH2 3.1 (human)
# Assay: qHTS for Inhibitors of KCHN2 3.1: Mutant qHTS
# Details: U2OS KCNH2 3.1, thallium flux FluxOr; stronger effect = lower value
# How it was run: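 Steps: virus added to U2OS suspension (4 h, RT, dark); medium with 10% FBS added, cells plated, 37 C overnight; FluxOr/Red40 loading buffer 45 min RT; stimulation buffer, 2 min kinetic read; rate constant normalized.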
# On the % scale 0 is the no-effect control and ±100 the full control effect.
row,Compound,activity change
1,O=[N+]([O-])c1ccc(C(S(=O)(=O)Cc2ccccc2)S(=O)(=O)Cc2ccccc2)cc1,-21.9% (inactive)
2,Cc1ccc(C(CNC(=O)Nc2cccc(C)c2)N2CCN(C)CC2)cc1 (stereo not given),3.75% (inactive)
3,O=C(NCC(F)(F)F)c1ccc(S(=O)(=O)NCCc2ccc3c(c2)OCCO3)cc1,-2.33% (inactive)
4,CSCCC(NC(=O)COc1ccccc1)C(=O)OCCOc1ccc(F)cc1 (stereo not given),-11.8% (inactive)
5,O=C(N=C1SC2CS(=O)(=O)CC2N1Cc1ccccc1)c1ccccc1 (stereo not given),-10.6% (inactive)
6,CCCCC(=O)Nc1ccc(C(=O)Nc2cc(C(F)(F)F)ccc2Cl)cc1,-83.7% (active)
7,COC(=O)[C@H](Cc1ccccc1)NC(=O)N1CC(C)OC(C)C1 (stereo not given in full),-5.69% (inactive)
8,O=C(COC(=O)c1cncc(Br)c1)Nc1ccc(S(=O)(=O)N2CCOCC2)cc1,-6.79% (inactive)
9,CCc1noc(C)c1C(=O)OCC(=O)c1ccc(NC(=O)CC(C)C)cc1,7.88% (inactive)
10,CC1(C)Cc2cccc(OCC(=O)NCc3ccccc3)c2O1,0.403% (inactive)
11,Cc1cc(OCC(=O)NCC(O)c2ccccc2)c2c(C)c(C)c(=O)oc2c1 (stereo not given),29.5% (inactive)
12,CCCN1Cc2cccc(C(=O)NCc3ccccc3)c2C1=O,-73.5% (active)
13,CC(C)N1C(=O)N(c2ccccc2)C(C)(O)CC1(C)C (stereo not given),-71.4% (active)
14,CC(C)(C)n1nnnc1C(c1ccc(Cl)cc1)N1CCSCC1 (stereo not given),-3.03% (inactive)
15,CC(C)CC1C(=O)N(Cc2cn(CC3CCCCC3)nn2)CCS(=O)(=O)N1Cc1ccc(-c2ccc(Cl)cc2)cc1 (stereo not given),4.02% (inactive)
16,COc1cccc(C(=O)N2CCCC(CCC(=O)NCc3ccc(F)c(F)c3)C2)c1 (stereo not given),-33.7% (inactive)
17,O=C(Nc1ccc(S(=O)(=O)N2CCCCCC2)cc1)c1c(F)cccc1F,-17.5% (inactive)
18,COc1ccc2[nH]c(C)c(CCN(Cc3cccs3)C(=S)Nc3ccccc3OC)c2c1,-8.67% (inactive)
19,COc1ccc(S(=O)(=O)N(C)C)cc1NC(=O)COC(=O)c1n[nH]c2ccccc12,9.12% (inactive)
20,Cc1ccc(-c2ccc(CN3C(C(C)C)C(=O)N(Cc4cn(CCC5OCCO5)nn4)CCS3(=O)=O)cc2)cc1 (stereo not given),0.464% (inactive)
21,O=C(CN1CCN(C/C=C/c2ccccc2)CC1)Nc1ccc(F)cc1F,-107% (active)
22,Cc1ccc(OS(=O)Nc2cccc3nccnc23)cc1 (stereo not given),-73.2% (active)
23,Cc1ccc(COc2ccc(/C=N/NC(=O)CN3CCCCC3)cc2)cc1,-108% (active)
24,O=C(NCCOc1ccccc1)c1ccccc1F,2.92% (inactive)
25,O=C(CCc1ccc(O)cc1)NN=Cc1cc(Br)ccc1O,1.97% (inactive)
26,O=[N+]([O-])c1cccc(S(=O)(=O)N2CCCCCC2)c1,-16.9% (inactive)
27,O=C(OCc1cn([C@@H]2C[C@H](c3ccc(Cl)cc3)N(Cc3cccs3)C[C@H]2O)nn1)c1ccccc1,6.9% (inactive)
28,Cc1ccc(S(=O)(=O)N2C[C@@H](C)[C@]3(C2)[C@H](O)[C@H](OC(=O)NCc2ccccc2)C[C@H]2C(=O)N(c4ccccc4)C(=O)[C@H]23)cc1,5.25% (inactive)

row,Compound,activity change
1,COc1cc(NC(=O)c2[nH]cnc2C(N)=O)cc(C(=O)Nc2cccc(C(F)(F)F)c2)c1,-24.6% (inactive)
2,COc1cc(NC(=O)C2=C(C)OCCS2)c(Cl)cc1C(=O)NCCCN1CCCC(C)C1 (stereo not given),-7.47% (inactive)
3,C[C@@H]1CN([C@H](C)CO)C(=O)c2cc(Br)cnc2O[C@@H]1CN(C)Cc1cncnc1,6.02% (inactive)
4,Cc1ccc(NC(=O)COC(=O)CN2CCSC2=O)cc1F,-8.22% (inactive)
5,CCOCCCN(C)C1CCN(C(=O)c2oc3ccccc3c2NC(=O)Cc2cccc([N+](=O)[O-])c2)CC1,-104% (active)
6,CC(C)Oc1ccc(CCc2n[nH]c(=S)n2Cc2ccccc2)cc1,3.01% (inactive)
7,Cc1noc(C)c1COc1cccc(C(=O)Nc2cccnc2)c1,5.81% (inactive)
8,COc1ccc(Cn2nnc3c(=O)[nH]c(C4CCN(C(=O)c5ccccc5Cl)CC4)nc32)cc1,-29.8% (inactive)
9,O=C1C=C(c2cccc(Cl)c2)C[C@@H](c2ccc(F)cc2)C1,2.02% (inactive)
10,COc1ccc(CCNC(=O)COC(=O)C2CCCCC2)cc1,8.75% (inactive)
11,O=C(NCc1ccccc1)C1CNCC(C(=O)NCc2ccccc2)C1 (stereo not given),-3.07% (inactive)
12,COc1ccc(-c2c(C#N)cnc(C)c2C)c(O)c1OC,1.89% (inactive)
13,CCc1nc2c(=O)[nH]cnc2o1,2.34% (inactive)
14,CC(=O)Nc1ccc(SCC(=O)NC(=O)c2ccc(Cl)cc2)cc1,-9.69% (inactive)
15,CCOC(=O)C=Cc1ccc(C(=O)OCC)[nH]1,6.88% (inactive)
16,COc1ccc(NC(=O)c2cc(-c3ccc(C)o3)nc3ccccc23)cc1,-28.1% (inactive)
17,COc1cc(CN2CCC(n3nccc3NC(=O)CCCc3ccccc3)CC2)ccc1O,-32.8% (inactive)
18,O=C(CSc1nc2[nH]ncc2c(=O)n1-c1ccccc1)N1CCCc2ccccc21,-184% (active)
19,COc1cccc(OC)c1C(=O)N1CCN(Cc2ccccc2F)CC1,-6.56% (inactive)
20,Cc1ccc([C@H]2C[C@H](O)[C@@H](n3cc(COC(=O)c4ccccc4)nn3)CN2CC2CCCCC2)cc1,1.72% (inactive)
21,O=C(NCCS(=O)(=O)N1CCN(c2ccccc2)CC1)c1cc(=O)c2ccccc2o1,5.39% (inactive)
22,c1ccc(C2c3[nH]c4ccccc4c3CCN2Cc2cccn2-c2cccnc2)nc1 (stereo not given),7.54% (inactive)
23,CN1C(=O)/C(=C\c2ccc(-c3ccccc3)o2)SC1=S,-83.7% (active)
24,Cc1cccc(NC(=O)N(Cc2cc3cc(C)cc(C)c3[nH]c2=O)CC2COCCO2)c1 (stereo not given),-19.5% (inactive)
25,CCN(CC)C(=O)C1=C(C)N(Cc2ccc(F)cc2)C(=O)C(CC(=O)NCc2cccc3ccccc23)C1 (stereo not given),10.8% (inactive)
26,Cc1ccc(C(c2nnnn2CS(=O)(=O)c2ccc(C)cc2)N2CCC(C)CC2)cc1 (stereo not given),-72.8% (active)
27,C[C@@H]1CN([C@H](C)CO)C(=O)CCCn2nncc2CO[C@@H]1CN(C)S(=O)(=O)c1cccc(C#N)c1,-103% (active)
